Data on 21 compounds can be found in PubChem BioAssay (NCI).

The nature of assay [1]: NCI Yeast Anticancer Drug Screen. Data for the rad50 strain (AID 155).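 Note: 0% = growth of vehicle-only cultures of the same strain.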 To be noted: S. cerevisiae rad50 strain growth inhibition; at 50.0 µM; stronger effect = higher value. The method in brief:
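Relative growth inhibition (compound vs vehicle) was measured in yeast with a defined repair-gene alteration.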

The nature of assay [2]: NCI Yeast Anticancer Drug Screen. Data for the mec2-1 strain (AID 157). The conditions noted are these: S. cerevisiae mec2-1 strain, at 50.0 µM, stronger effect = higher value. The method in brief: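 Readout is yeast growth inhibition, normalised to vehicle-treated controls, in the mec2-1 strain exposed to compound.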
A short description of assay [3]: NCI Yeast Anticancer Drug Screen. Data for the sgs1 mgt1 strain (AID 161).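 Note: 0% = growth of cultures given vehicle only.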 The conditions noted are these: S. cerevisiae sgs1 mgt1 strain, at 50.0 µM, stronger effect = higher value. The method in brief:
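Compounds are added to genetically altered yeast, and growth is compared with cultures given vehicle alone to give percent inhibition.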

A short description of assay [4]: NCI Yeast Anticancer Drug Screen. Data for the cln2 rad14 strain (AID 165).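 Note: 0% = growth equal to vehicle treated cultures.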 To be noted: S. cerevisiae cln2 rad14 strain, at 50.0 µM, stronger effect = higher value. The method in brief: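 Relative to vehicle controls, growth inhibition of compound-treated cln2 rad14 yeast was recorded.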
Assay [5] can be described thus: NCI Yeast Anticancer Drug Screen. Data for the bub3 strain (AID 167). The conditions noted are these: S. cerevisiae bub3 mutant strain, at 50.0 µM, stronger effect = higher value. The method in brief: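 Screening used yeast with an engineered genetic alteration affecting cell cycle control. Compound-exposed cultures were compared with vehicle cultures, and reduced growth was taken as inhibition.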

Assay [6] is described as follows: NCI Yeast Anticancer Drug Screen. Data for the mlh1 rad18 strain (AID 175). To be noted: S. cerevisiae mlh1 rad18 strain growth inhibition; at 50.0 µM; stronger effect = higher value. The method in brief: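 Test agents were incubated with a yeast strain of defined genotype (DNA damage repair defect). Inhibition of growth was derived by comparison with vehicle-exposed cultures.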

The panel holds about 79,000 compounds, 15% with a hit somewhere; the sample as a whole holds those more often. A number with no mark means an inactive call. Active and inactive are the calls of the source. Cut-off read from the data, not from the text of the source: active = growth inhibition above about 70%; inactive = the rest.

`O=C(O)/C=C/C(=O)O.[Ni]`: the growth inhibition in assay [1] is -13.8%; in assay [2], -21.6%; in assay [3], -28.1%; in assay [4], -45.5%; in assay [5], 0.35%; in assay [6], 0.5%.

Regarding `O=C(O)CNCP(=O)(O)O`, the growth inhibition in assay [1] is -31.4%; in assay [2] it was -23.1%; in assay [3], -52.1%; in assay [4], -15.1%; in assay [5] it was -46.8%; in assay [6] it was -20%.

In the case of `CCOP(=O)(OCC)/C(C#N)=C/c1cccs1`, the growth inhibition in assay [1] is 0.5%; in assay [2], -35.2%; in assay [3], -15.2%; in assay [4], -15.8%; in assay [5], -41.8%; in assay [6], -13.7%.

As to `N#CCCCCN=[N+]=[N-]`, the growth inhibition in assay [1] was -4%; in assay [2], 27.1%; in assay [3] it was -12.6%; in assay [4], 3.25%; in assay [5] it was 20.4%; in assay [6] it was -8.35%.

On to `CCOC(=O)C1C2(C(C)=O)C=Nc3c(C#N)cnn3C12C(=O)OCC` (stereo unspecified), for which the growth inhibition in assay [1] was 0.9%; in assay [2], -3.35%; in assay [3] it was 4.85%; in assay [4], 28.4%; in assay [5], 4.2%; in assay [6], -7.95%.

With `CCC(=O)OC1(c2ccccc2)CCN(CCC(=O)c2ccccc2)CC1`, the growth inhibition in assay [1] was 45.5%; in assay [2], 28.4%; in assay [3], 36.8%; in assay [4], 19.2%; in assay [5], 36.8%; in assay [6], 25.9%.

For the compound `O=C1NC2(CCCC2)C(=O)N1CCCN(CCCl)CCCl`, the growth inhibition in assay [1] is 2.75%; in assay [2] it was 12.9%; in assay [3], 25.1%; in assay [4], -37.3%; in assay [5] it was 7.35%; in assay [6], 3.2%.

As to `COC(N)=O`, the growth inhibition was -15.6% in assay [1]; -10.2% in assay [2]; -16.9% in assay [3]; -15.9% in assay [4]; -2.6% in assay [5]; -8.3% in assay [6].

In the case of `Cc1ccc(C)c(NP(=O)(Nc2cc(C)ccc2C)N(CCCl)CCCl)c1`, the growth inhibition in assay [1] was 30.2%; in assay [2], -4.4%; in assay [3], 30.2%; in assay [4], 8.1%; in assay [5] it was 9.8%; in assay [6], -8.55%.

Take `N.N.N.N.N.N.[Br-].[Co+3]`: the growth inhibition is -0.9% in assay [1]; 7.7% in assay [2]; -34.2% in assay [3]; 6.3% in assay [4]; -1.2% in assay [5]; 22.6% in assay [6].

Consider `N#CC(C#N)C1CN2CCC1CC2` (stereo unspecified), for which the growth inhibition was 1.95% in assay [1]; 13.3% in assay [2]; 15.6% in assay [3]; 24.5% in assay [4]; 4.9% in assay [5]; -26.6% in assay [6].

For `CNC1=C(C)C(=O)C2=C(C1=O)C(COC(N)=O)C1(OC)C3NC3CN21` (stereo unspecified), the growth inhibition in assay [1] was 58.8%; in assay [2], 53%; in assay [3], 52%; in assay [4], 60.6%; in assay [5] it was 31.4%; in assay [6], 83.8% (active).

For the compound `CNC1=C(N2CC2)C(=O)C(NC)=C(N2CC2)C1=O`, the growth inhibition in assay [1] was 7.7%; in assay [2] it was 28.3%; in assay [3] it was 17.9%; in assay [4], 10.8%; in assay [5] it was 13.8%; in assay [6], 36.4%.

On to `C=C(C)[C@H]1Cc2c(ccc3c2O[C@@H]2COc4cc(OC)c(OC)cc4[C@@H]2C3=O)O1`, for which the growth inhibition in assay [1] is 43.5%; in assay [2], 19.2%; in assay [3], 43.4%; in assay [4] it was 27.8%; in assay [5] it was 49.1%; in assay [6], 52.8%.

`O=NN1CCCCCCC1C(=O)O` (stereo unspecified): the growth inhibition is 1.3% in assay [1]; 6.55% in assay [2]; -14.7% in assay [3]; -22.8% in assay [4]; 9.15% in assay [5]; 19.5% in assay [6].

For the compound `CCC1CN1P1(=O)OCC(C)(N)CO1` (stereo unspecified), the growth inhibition in assay [1] was -9.45%; in assay [2], 0.7%; in assay [3], -7.35%; in assay [4], 42.6%; in assay [5], -29.1%; in assay [6] it was -10.6%.

Regarding `CC(=O)OC1CCC2(C)C(CCC3C2CCC2(C)C3CC(CC(=O)O)C2OC(C)=O)C1` (stereo unspecified), the growth inhibition in assay [1] is 16.5%; in assay [2], 18.8%; in assay [3], 7.3%; in assay [4] it was -0.5%; in assay [5], 3.3%; in assay [6], 24%.

`O=c1n(Cc2ccccc2)c2ccccc2n1CC1CS1` (stereo unspecified): the growth inhibition in assay [1] was 55.5%; in assay [2], 21.4%; in assay [3], 62.9%; in assay [4], 4.75%; in assay [5] it was 15.8%; in assay [6], 31.1%.

Regarding `CCCCS(=O)(=O)Cl`, the growth inhibition in assay [1] is 34.5%; in assay [2], 13.2%; in assay [3], 9.8%; in assay [4], -12.5%; in assay [5], 29.8%; in assay [6] it was 25.9%.

For the compound `CC1CS1` (stereo unspecified), the growth inhibition in assay [1] is -5.7%; in assay [2], 4.8%; in assay [3], -10.1%; in assay [4] it was 2.9%; in assay [5], 12.2%; in assay [6], -11.1%.

In the case of `CCOP(=O)(OCC)/C(C#N)=C/c1cnc[nH]1`, the growth inhibition was -51.6% in assay [1]; -30.6% in assay [2]; -38% in assay [3]; -17.2% in assay [4]; -20.2% in assay [5]; -54.5% in assay [6].
